PLK1 PBD block: inhibitors of human PLK1 polo-box domain binding; P53350; Plk1 PBD binding of FITC phosphopeptide, fluorescence polarization; Potency, µM, inactives show max response, negative = inhibition, actives largely listed as inhibitors; 360,000 tested, 2.8% active; further: series mostly up to about 57 µM; nearly all actives have a fitted effect of over 65% in size
Tau fluor cs: counter-screen for tau fibril formation inhibitors; tau K18 P301L Alexa594 fluorescence, heparin fibrillization; Potency, µM (series often up to 57.7 µM), for the others: at the highest dose activity change, negative = decrease; 280,000 tested, 0.93% active; AID 1463; further: nearly all actives have a fitted effect of over 55% in size
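Human tau K18 P301L (15 uM unlabeled, 0.24 uM Alexa 594-labeled) in 100 mM sodium acetate pH 7 with 20 uM heparin, 6 hr at 37 C. ThT 30 uM added, 1 hr ambient; Alexa 594 FP and total fluorescence read at 555/632 nm.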
Sfp PPTase inh: inhibitors of Bacillus subtilis Sfp phosphopantetheinyl transferase. Biochemical Sfp PPTase activity, qHTS. Potency, µM, without a hit: largest response in the series, negative = inhibition, hits mostly inhibitors. 310,000 tested, 3.5% active. AID 1490;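 further: the enzyme is Sfp with the accession as filed and its product quenches rhodamine fluorescence; 0% = enzyme reaction without inhibitor and -100% = no enzyme wells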
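Step 1, compound plus 15 nM Sfp-PPTase, 15 min, room temperature. Step 2, add rhodamine-CoA (5 uM) and BHQ-2-YbbR (12.5 uM). Step 3, read 525/598 nm fluorescence at 0 and 30 min.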
VDR inhibitor: inhibitors of human vitamin D receptor. VDR-SRC2-3 peptide fluorescence polarization, 2 h. Potency, µM, for the others: max response, negative = inhibition, hits mostly inhibitors. 400,000 tested, 0.93% active. AID 504847
Target sequence (P11473 whole entry, looked up): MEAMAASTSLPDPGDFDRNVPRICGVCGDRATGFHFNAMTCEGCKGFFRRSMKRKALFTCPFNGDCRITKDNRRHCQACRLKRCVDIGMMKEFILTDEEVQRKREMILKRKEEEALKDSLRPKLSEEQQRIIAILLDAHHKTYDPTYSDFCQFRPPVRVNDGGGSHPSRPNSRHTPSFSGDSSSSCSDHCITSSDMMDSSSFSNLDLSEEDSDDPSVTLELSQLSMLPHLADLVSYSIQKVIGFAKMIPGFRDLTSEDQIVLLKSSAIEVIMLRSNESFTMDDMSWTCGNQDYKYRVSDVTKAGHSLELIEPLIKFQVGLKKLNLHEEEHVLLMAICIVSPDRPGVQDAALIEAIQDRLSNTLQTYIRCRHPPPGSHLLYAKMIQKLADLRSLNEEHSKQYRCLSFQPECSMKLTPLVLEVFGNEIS
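Compounds are added to VDR with labelled SRC2-3 coactivator peptide and held 2 h at room temperature. Inhibition of the VDR–peptide interaction is then read as a change in fluorescence polarization.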
Tau FP inhib: inhibitors of human tau fibril formation | P10636 | Potency, µM (titrated, usually from 57.7 µM), without a hit: at the top dose activity, negative = inhibition, actives largely listed as inhibitors | K18 P301L tau heparin fibrillization, Alexa594 FP, 6 h | 280,000 tested, 0.39% active | AID 1468; further: nearly all actives have a fitted effect of over 55% in size
Target sequence (P10636 561-689 P618L limits assumed): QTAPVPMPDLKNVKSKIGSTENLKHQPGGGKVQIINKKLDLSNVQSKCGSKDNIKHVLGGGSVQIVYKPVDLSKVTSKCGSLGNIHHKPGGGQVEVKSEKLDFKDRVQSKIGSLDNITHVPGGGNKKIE
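Compound effects on tau fibrillization are measured by Alexa 594 fluorescence polarization (ex 555, em 632 nm). K18 P301L tau is used at 15 uM with 0.24 uM labeled tracer, and 20 uM heparin induces aggregation over 6 hr at 37 C.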
Tau fibril ThT: blocks human tau fibril formation measured by thioflavin T; AID 1460; Potency, µM (top dose mostly 57.4 µM), for inactives: at the top dose activity, negative = inhibition, hits mostly inhibitors; P10636; recombinant tau K18 P301L (four-repeat tau fragment), heparin-induced fibrillization, ThT fluorescence; 270,000 tested, 2.1% active; further: nearly all actives have a fitted effect of over 55% in size
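Heparin-induced (20 uM) aggregation of recombinant human K18 P301L tau, 15 uM unlabeled with 0.24 uM labeled, pH 7 acetate buffer, 6 hr at 37 C with compound. Fibrils quantified by 30 uM ThT fluorescence after 1 hr ambient incubation.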
Active calls of the source: *; ? = inconclusive; / = no result given; [ ] = remark or other dose. Compounds with a hit are over-represented: about 6% of the library has one in this group of screens. The call rests on the fitted dose curve; in most records, active means well fitted curve in the direction sought with a large enough effect; inconclusive means small, poorly fitted or top-dose-only effect, or another doubt; inactive means no such curve, though single readings can be large; an effect the other way counts as inactive or inconclusive. Unless noted, on the % scale 0 is the no-effect control and ±100 the full control effect; potency means the concentration at half of the fitted maximal effect.

SMILES | PLK1 PBD block | Tau fluor cs | Sfp PPTase inh | VDR inhibitor | Tau FP inhib | Tau fibril ThT
Cc1ccc(C(C)C)c(OCC(=O)NN=C(CCl)CCl)c1 | / | 0% | 50µM* | / | 8% | ?
O=C(NC(=S)NNC(=O)c1ccc(Cl)cc1Cl)c1cccnc1 | -21% | -3% | 45µM* | -7% | -5% | ?
N#Cc1ccc(NC(=O)c2ccc3c(c2)nnn3C2CCCC2)cc1 | / | -3% | / | 2% | -13% | 3%
CCc1ccc(C(=O)NNc2ccc(C)c(Cl)c2)cc1 | -18% | -21% | -5% | ? | -7% | ?
COc1ccccc1OCCN1C(=O)S/C(=C\c2ccco2)C1=O | -22% | -27% | -25% | -16% | -4% | ?
O=C(/C=C/c1ccc(Cl)c([N+](=O)[O-])c1)Nc1ccc(N2CCCC2)c(Cl)c1 | 2% | ? | 7% | 2% | 6% | 1µM*
Cc1ccc(-c2c(C)sc3nc[nH]c(=O)c23)cc1C | -6% | / | 15% | 23% | / | /
CC1=NN(c2ccccc2)C(=O)/C1=C/C=C/C=C/N(C)C | 42% | -27% | ? | -5% | -5% | 16µM*
COCc1nc2sc3c(c2c(=O)[nH]1)CCCC3 | 3% | 4% | 4% | -6% | 4% | 2%
Cc1oc(-c2ccc(Cl)cc2)nc1CN1CCC(C(=O)NCc2cccnc2)CC1 | -10% | -10% | ? | -1% | -2% | 0%
C=CCN1C(=O)/C(=C/c2ccc(OC)cc2)S/C1=N/c1nccs1 | -9% | -16% | 0% | -13% | -8% | -3%
O=C(/C=C/c1ccco1)NCc1ccco1 | -5% | -25% | -25% | 8% | ? | ?
NS(=O)(=O)c1ccc(NC(=S)NNC(=O)c2ccc(Br)o2)cc1 | -8% | / | 25% | 7% | / | /
COc1ccc(Cl)cc1NC(=O)c1c(NCc2cccnc2)sc2c1CCCC2 | / | ? | / | ? | -11% | 18µM*
COc1cccc(CNC(=O)c2ccc(-c3nc(CS(=O)(=O)c4ccccc4)c(C)o3)cc2)c1 | / | -16% | / | -6% | -7% | 2%
COc1cc2c(cc1NC(=O)Nc1cccc(C)c1)oc1ccccc12 | -23% | 7.9µM*[quencher] | 4% | 6% | -1% | ?
Cc1cccc(N=Nc2c(C)c(C#N)c(O)[nH]c2=O)c1 | -13% | -20% | 3% | 11% | 2% | 1.1µM*
CCOc1ccccc1C1NC(c2ccc3c(c2)OCO3)=CC(c2ccccc2O)N1 (stereo not drawn) | / | / | / | -16% | / | /
Cc1[nH]n(-c2ccccc2)c(=O)c1/C=N/Nc1nncc(-c2ccccc2)n1 | -9% | ? | -26% | 11% | 3% | 14µM*
CC1CCCCN1c1cc2c(cc1F)c(=O)c(S(=O)(=O)c1ccccc1)cn2Cc1ccccc1 (stereo not drawn) | / | 4% | / | 8% | -3% | -2%
COC(=O)c1sccc1S(=O)(=O)N(CC(=O)NCc1ccc(F)cc1)c1ccc(Cl)cc1 | / | -16% | / | 8% | -5% | -3%
NC(=O)CC(NC(=O)c1ccccc1)c1ccc(NCc2ccc(F)cc2)c([N+](=O)[O-])c1 (stereo not drawn) | -8% | -20% | -20% | -4% | 2% | 25µM*
CCCN1CCN(CCNC(=O)Nc2cc(C)ccc2OC)CC1 | / | -2% | / | 4% | 0% | 0%
CCN(C)C1CN(Cc2cn(Cc3cc(C)cc(C)c3)nn2)S(=O)(=O)C1 (stereo not drawn) | -7% | / | / | / | / | /
Cn1c(Cc2cccs2)n[nH]c1=S | 27µM* | 6% | 10% | -25% | 1% | 3%
SMILES | PLK1 PBD block | Tau fluor cs | Sfp PPTase inh | VDR inhibitor | Tau FP inhib | Tau fibril ThT
O=C(Nc1cccc(C(F)(F)F)c1)c1cccnc1N1CCN(c2ccccc2)CC1 | -3% | ? | 22µM* | 0% | 9% | -20%
CC1=C(C(=O)O)N2C(=O)C(NC(=O)C(N)C3=CCC=CC3)C2SC1 (stereo not drawn) | / | -26% | -75% | / | ? | ?
O=C(CNC(=O)OCc1ccccc1)NCC(=O)Oc1ccc([N+](=O)[O-])cc1 | 12µM* | / | / | -27% | / | /
Cc1cc(C)c(NC(=O)CSc2nc(=O)n(Cc3ccncc3)c3c2CCC3)c(C)c1 | / | 4% | / | 3% | -13% | 0%
COc1cccc(-n2c(CN3CCN(c4ccccn4)CC3)nc3ccc([N+](=O)[O-])cc3c2=O)c1 | -7% | -22% | 14µM* | -4% | 0% | ?
CSC1=NC(C)(C)C=C(/C=C/c2ccc(Cl)cc2Cl)N1 | ? | -22% | -18% | ? | -3% | ?
CSC1=N/C(=C\c2ccc(C)cc2)C(=O)S1 | -3% | -12% | -7% | -9% | -5% | -14%
O=C(COC(=O)C1CCC(=O)N1)Nc1ccc(Oc2ccccc2)cc1 (stereo not drawn) | -5% | 0% | ? | 1% | 4% | -6%
COc1c(Br)cc(Br)cc1/C=N/n1c(C)nnc1C | 27µM* | -2% | 9% | ? | 2% | -13%
O=C(CCS(=O)(=O)c1ccc2c(c1)NC(=O)CS2)NCCc1ccccc1 | -18% | / | 13% | 16% | / | /
CC(NC(=O)C1CCC(CNS(=O)(=O)c2ccc3c(c2)C(C)(C)C(=O)N3C)CC1)c1ccccc1 (stereo not drawn) | 2% | / | 20% | 5% | / | /
Cc1ccc(C)c(N(CC(N)=O)S(C)(=O)=O)c1 | 27µM* | -2% | 14% | ? | -7% | 1%
CC(C)(C)CC(=O)OCC(=O)Nc1cc(C(C)(C)C)nn1-c1ccccc1 | 24µM* | -15% | 9% | -24% | 1% | -6%
COc1cccc(C(=O)Nc2ccc3nc(N4CCC(C)CC4)cc(C)c3c2)c1 | / | 13µM*[quencher] | / | -10% | 6% | ?
Cc1ccccc1NC(=O)CSC(N)=O | ? | -17% | 14µM* | 25µM* | ? | 25µM*
O=C(CN1CCOCC1)Nc1ccc2c(c1)OCO2 | 11µM* | 3% | 9% | -14% | 8% | 0%

High-throughput results: PubChem BioAssay, National Center for Advancing Translational Sciences (NCATS)
